SMN2 splice enh: qHTS Assay for Enhancers of SMN2 Splice Variant Expression; HEK293 SMN2-luciferase splicing reporter, luminescence, 30-36 h; Potency, µM (series often up to 46.1 µM), for the others: at the top dose activity change, positive = activation, actives largely listed as activators; hit rate 2.8% among 210,000; AID 1458, 2008; note: % of control where 0% means no effect; nearly all actives have a fitted effect of over 55% in size
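HEK293 cells carry an SMN2 minigene-luciferase reporter in which exon 7 inclusion puts luciferase in frame. Cells were seeded at 2000 cells/well, attached for 10-12 hours, then exposed to compounds for 30-36 hours at 37C before ONE-Glo luminescence.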
FLuc modulator: qHTS profiling assay for firefly luciferase inhibitor/activator using purifed enzyme and Km concentrations of substrates (counterscreen for miR-21 project); Luciferin 4-monooxygenase (Photinus pyralis), P08659; purified FLuc, Km substrates, luminescence inhibition; Potency, µM (series often up to 57.5 µM), without a hit: at the top dose activity change, negative = inhibition, actives largely listed as inhibitors; hit rate 6.9% among 360,000;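 note: plate controls were vehicle for no effect and reference inhibitor for full effect; nearly all actives have a fitted effect of over 55% in size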
Target sequence (P08659 whole entry, looked up): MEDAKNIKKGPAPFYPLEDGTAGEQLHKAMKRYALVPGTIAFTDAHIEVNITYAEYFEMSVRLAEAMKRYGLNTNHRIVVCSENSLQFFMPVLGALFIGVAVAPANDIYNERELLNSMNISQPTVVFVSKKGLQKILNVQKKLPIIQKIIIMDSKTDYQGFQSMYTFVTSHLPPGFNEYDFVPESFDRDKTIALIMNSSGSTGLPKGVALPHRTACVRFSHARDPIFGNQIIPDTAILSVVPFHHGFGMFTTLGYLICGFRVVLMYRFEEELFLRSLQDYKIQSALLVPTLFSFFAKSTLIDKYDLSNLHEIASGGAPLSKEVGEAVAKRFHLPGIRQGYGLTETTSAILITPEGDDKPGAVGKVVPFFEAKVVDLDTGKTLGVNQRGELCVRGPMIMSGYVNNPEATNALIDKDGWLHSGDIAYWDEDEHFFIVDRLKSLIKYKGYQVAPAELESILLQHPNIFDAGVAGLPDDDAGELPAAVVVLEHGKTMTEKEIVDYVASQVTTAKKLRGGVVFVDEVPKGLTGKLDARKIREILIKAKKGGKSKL
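Purified P. pyralis luciferase (10nM final) with 10uM D-luciferin and 10uM ATP (Km levels) in 50mM Tris acetate pH 7.5, 10mM Mg acetate, 0.01% Tween-20, 0.05% BSA; qHTS 6-point titration, ~60 µM downward; luminescence read.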
ELG1 repair inh: qHTS screen for small molecules that inhibit ELG1-dependent DNA repair in human embryonic kidney (HEK293T) cells expressing luciferase-tagged ELG1; HEK293T ELG1-luciferase reporter, luminescence, 16 h; DNA damage induced by 5-fluorouridine; Potency, µM (highest dose often 46.1 µM), for inactives: at the highest dose activity change, negative = inhibition, usual class: inhibitors; hit rate 2.3% among 330,000; note: % is set by controls: 0 for no effect and ±100 for the full control effect; nearly all actives have a fitted effect of over 55% in size
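DMSO vehicle served as the neutral condition. Each well held 2,000 cells given 5-fluorouridine plus compound; after 16 hr at 37 °C/5% CO2, ONE-Glo was added and luciferase measured 30 min later.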
ELG1 genotoxic: qHTS screen for small molecules that induce genotoxicity in human embryonic kidney (HEK293T) cells expressing luciferase-tagged ELG1. HEK293T ELG1-luciferase reporter, luminescence, 16 h. Potency, µM (top dose mostly 46 µM), for the others: at the highest dose activity change, positive = activation, hits mostly activators. hit rate 1.3% among 330,000. AID 504466, 2011; note: % of control where 0% means no effect; nearly all actives have a fitted effect of over 60% in size
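Cells (2,000/well) expressing the ELG1-luciferase fusion are dosed by pin tool and kept 16 hr at 37 °C, 5% CO2. Signal comes from ONE-Glo luciferase reagent after 30 min at room temperature.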
NPC1 prom act: qHTS Assay for NPC1 Promoter Activators | hit rate 2.4% among 320,000 | Huh7 NPC1 promoter luciferase reporter, 24 h | Potency, µM (doses to about 9.22 µM), without a hit: at the top dose activation, usual class: activators; note: % of control where 0% means no effect; nearly all actives have a fitted effect of over 60% in size
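Huh7 reporter cells (NPC1 promoter driving luciferase) are dosed with compound for 24 h at 37 °C, 5% CO2; luciferase detection reagent is then added and luminescence measured after 10 min at ambient temperature.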
Rab9 promoter act: qHTS Assay for Rab9 Promoter Activators; Huh7 Rab9 promoter-luciferase reporter, luminescence, 24 h; Potency, µM (highest dose often 9.22 µM), for inactives: at the top dose activation, negative = inhibition, usual class: activators; hit rate 2.8% among 320,000; note: % of control where 0% means no effect; nearly all actives have a fitted effect of over 60% in size
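Huh7 reporter line, Rab9 promoter upstream of luciferase. Compound exposure 24 h at 37 °C in reduced-serum medium with 10% FBS. Read-out: luminescence.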
Active calls of the source: *; ? = inconclusive; . = no result given. An excerpt weighted towards active compounds, which were near 9.3% of everything screened. Calls come from the whole dose curve; as a rule, active = well fitted curve in the direction sought with a large enough effect; inconclusive = small, poorly fitted or top-dose-only effect, or another doubt; inactive = no such curve, though single readings can be large; an effect the other way counts as inactive or inconclusive. Potency is the fitted concentration of half-maximal effect.

SMILES | SMN2 splice enh | FLuc modulator | ELG1 repair inh | ELG1 genotoxic | NPC1 prom act | Rab9 promoter act
O=C(NC1CCC(=O)N(CCOc2ccccc2)CC1)OCc1ccccc1 (stereo unspecified) | . | 10.8% | -0.5% | -1.6% | -5.3% | -1.7%
COc1ccc(-c2ccc(CNCc3ccccn3)o2)cc1Cl | . | ? | ? | 8.2% | -3.6% | -2.9%
CC(C)c1nnc(NC(=O)CC(=O)Nc2ccccc2C(=O)O)s1 | -17.1% | 4.78µM* | ? | ? | 2.51µM* | 3.55µM*
CCc1ccc(C2=CC(c3c(F)cccc3Cl)n3c(nc4ccccc43)N2)cc1 (stereo unspecified) | . | 19µM* | . | . | . | .
Cn1c(Cn2c(=O)sc3ccccc32)nnc1SCC(=O)Nc1ccc(F)cc1 | 17.9% | 1.9% | 6.7% | 0.3% | -3.2% | -2.9%
COc1ccc(CCNC(=O)C2CCN(S(=O)(=O)c3cccs3)CC2)cc1OC | -1.1% | -1.8% | -2.6% | -0.3% | -5.9% | 14.2%
CCCCCn1cnc2sc(CC)cc2c1=O | 12.6µM* | 23.9µM* | ? | ? | ? | 2.82µM*
O=C(COC(=O)/C=C/c1cn(-c2ccccc2)nc1-c1ccc2c(c1)OCCO2)NC1CCS(=O)(=O)C1 (stereo unspecified) | . | -15.5% | 18.3µM* | -14.2% | -6.1% | 0.1%
Cc1cc(C)n2nc(-c3ccsc3-n3c(C)ccc3C)cc2n1 | 5.9% | -1.9% | -6.3% | 5.2% | -1.2% | 5.5%
O=C(Nc1ccc(N2CCOCC2)cc1)c1ccc([N+](=O)[O-])o1 | . | 8.49µM* | ? | 9.2µM* | 1.41µM* | 1.58µM*
Fc1ccc(NC(=S)N2N=CCC2c2ccccc2)cc1 (stereo unspecified) | 9.7% | ? | ? | 23.1µM* | 22.3% | 18.5%
CCN(CC)S(=O)(=O)c1ccc(NC(=O)c2ccc3c(=O)n4c(nc3c2)CCCCC4)cc1 | -64.8% | 1.9% | . | . | . | .
COc1cccc(C(=O)Nc2cc(C(=O)NCCc3ccccc3)ccc2Cl)c1 | 11.2µM* | -17.7% | 18.5% | ? | 9.2% | 13.4%
Cc1ccc(NC(=S)c2ccncc2)c(C)c1 | . | -0.3% | 5.0% | -4.9% | -0.8% | -5.0%
COC(=O)C(C)Sc1ncnc2c1nnn2-c1ccc(F)cc1 (stereo unspecified) | -2.2% | 8.49µM* | ? | ? | ? | 29.4%
COc1ccc(NC(=O)c2ccc(Oc3ncccn3)cc2)cc1 | 12.1% | 16.9µM* | ? | ? | 15.5% | ?
COc1ccccc1-c1c(C)nn2c(N3CCCCCC3)cc(C)nc12 | -61.6% | -12.0% | 23.1µM* | -12.0% | -5.3% | -7.3%
Cc1ccc(-n2ncc3c(NCCCn4ccnc4)ncnc32)cc1 | . | 12µM* | . | . | . | .
CCN1/C(=C\C(C)=O)Sc2ccc(OC)cc21 | -36.7% | 5.9% | 23.1µM* | -5.4% | -4.4% | 1.9%
COc1ccccc1C(CNC(=O)C1COc2ccccc2O1)N1CCCC1 (stereo unspecified) | . | -9.3% | -0.4% | -0.2% | -10.8% | -3.5%
Cc1ccc(NC(=O)Cc2coc3c(C)c(C)ccc23)cc1Cl | 2.7% | -7.5% | . | . | . | .
COc1cc2c(cc1NC(=O)CN(C)Cc1ccc(OC)c(OC)c1)oc1ccccc12 | . | -12.1% | 14.6µM* | -11.9% | -20.3% | -12.6%
O=C(c1ccccc1)n1ccc(-c2cnc(-c3ccccc3)s2)n1 | 3.55µM* | 4.26µM* | ? | 1.64µM* | 1.41µM* | 1.58µM*
Cc1cccc(C(=O)Nc2nnc(SCC(=O)Nc3ccc4c(c3)oc3ccccc34)s2)c1 | 27.5% | ? | ? | 13.3% | 12.7% | 11.0%
Cn1c(=O)c(C(=O)NCCO)c(O)c2ccccc21 | 20.0% | -6.6% | 9.3% | ? | -2.0% | 1.1%
SMILES | SMN2 splice enh | FLuc modulator | ELG1 repair inh | ELG1 genotoxic | NPC1 prom act | Rab9 promoter act
Cc1nc2sccn2c(=O)c1S(=O)(=O)Nc1ccc(N2CCOCC2)c(Cl)c1 | -21.6% | -3.4% | -22.4% | -3.4% | -1.1% | 0.1%
CC1CCC(NC(=O)Cn2ncc3ccccc32)CC1 (stereo unspecified) | ? | ? | ? | 10.3µM* | ? | ?
O=C(CSc1ccc(Cl)cc1)N1CCCC1 | ? | ? | ? | ? | 14.6% | ?
COc1cc(NC(=O)c2cccc(F)c2)cc(OC)c1OC | 9.5% | -5.7% | 16.5% | 7.9% | 2.9% | -7.0%
CCN(CC)C(=O)Cn1cc(S(=O)(=O)CC(=O)Nc2ccc3c(c2)OCCO3)c2ccccc21 | ? | ? | ? | 13.0% | 26.3% | 22.9%
CC(C)c1ccc(N(CC(=O)N/N=C/c2ccc(OC3CSC3)cc2)S(=O)(=O)c2ccccc2)cc1 | -9.7% | 2.3% | -3.3% | -2.1% | 0.7% | -4.5%
Cc1ccc(NCc2nnc(SCc3ccc(C#N)cc3)n2Cc2ccco2)c(C)c1 | 25.1% | 3.8% | -18.3% | -12.8% | 0.1% | -7.6%
O=C(c1ccc(F)cc1)C1CCN(C(=O)Nc2ccc(F)cc2)CC1 | -22.1% | -4.5% | ? | -4.9% | -3.4% | -1.1%
CCc1ccc(-n2c(Cc3ccccc3)nnc2SCc2nc(-c3cccs3)no2)cc1 | 11.9% | -16.3% | . | . | . | .
Cc1nc2ccc(C(=O)N/N=C/c3ccccc3O)cc2[nH]1 | . | 12µM* | ? | ? | ? | ?
O=C(Nc1cccc(NC(=O)c2ccco2)c1)c1ccc2c(c1)OCO2 | 3.0% | 15.1µM* | -24.8% | 0.3% | 2.6% | -5.0%
NC(=O)CCC(NC(=S)Nc1ccccc1)C(=O)O (stereo unspecified) | . | -0.8% | 6.4% | 1.4% | -1.9% | 9.1%
O=C(CC(c1ccco1)S(=O)(=O)c1ccccc1)c1ccc(F)cc1 (stereo unspecified) | 12.8% | 19µM* | 19.6% | 0.6% | 0.1% | -0.7%
CN(C)c1ccc(C(=O)OCC(=O)NCCNC(=O)COC(=O)c2ccc(N(C)C)cc2)cc1 | . | 4.78µM* | ? | ? | 3.98µM* | 1.41µM*
CCOC(=O)COc1ccc(S(=O)(=O)Nc2cccc(SC)c2)cc1 | 13.1% | 4.4% | 0.5% | 1.3% | -3.2% | -0.1%
CN1CCN(C(=O)/C(=C\c2cccc([N+](=O)[O-])c2)NC(=O)c2cccs2)CC1 | ? | -1.5% | -13.1% | -2.2% | -1.6% | -5.4%
COc1cc(OC)c(Nc2c3c(nc4nc(-c5cccs5)nn24)CCCC3)cc1Cl | . | 23.9µM* | . | . | . | .
CCc1ccc(NC(=O)c2ccc3c(=O)n4c(nc3c2)CCCCC4)cc1 | . | 16.9µM* | ? | -7.5% | 19.4% | -0.4%
CCc1ccccc1NC(=O)c1ccc(-n2c(C)ccc2C)cc1 | 10.9% | -17.4% | -29.4% | 14.7% | 9.5% | -1.6%
c1ccc(OCc2nc(-c3cccs3)no2)cc1 | ? | 7.57µM* | ? | 12.6µM* | 3.55µM* | 3.16µM*
CC(=O)Nc1ccc(N/C=C/C(=O)c2ccc(Cl)cc2)cc1 | . | -12.8% | 0.0% | 8.0% | ? | ?

Screening data as filed in PubChem.
